For this test, the target named is Fibroblast growth factor 10 (Homo sapiens) (UniProt O15520). The test can be described thus: compounds binding fibroblast growth factor 10 – biochemical, small-molecule microarray, 635 nm fluorescence, primary screen (AID 1102). As to conditions: FGF10 binding, fluorescence 635 nm, higher = more signal.
Sequence of Fibroblast growth factor 10 (Homo sapiens) (O15520 whole entry, looked up): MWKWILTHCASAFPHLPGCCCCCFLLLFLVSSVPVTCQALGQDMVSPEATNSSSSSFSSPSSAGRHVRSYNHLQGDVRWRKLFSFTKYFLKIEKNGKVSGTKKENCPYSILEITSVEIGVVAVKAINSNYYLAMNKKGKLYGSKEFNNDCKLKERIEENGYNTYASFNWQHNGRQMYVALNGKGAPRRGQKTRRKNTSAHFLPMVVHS
With `CC(C)C[C@@H]1NC(=O)[C@H]2C[C@@H](C(=O)NCCCCCNC(=O)CS)[C@@H](c3cccc(OCCO)c3)N2C1=O`, the composite z-score was 1.03. The figure for `COc1ccc(C#Cc2ccc3c(c2)[C@]2(C(=O)N3)[C@H](c3ccc(O)cc3)N3[C@H](c4ccccc4)[C@H](c4ccccc4)OC(=O)[C@H]3[C@@H]2C(=O)NC[C@H](O)c2ccccc2)cc1` is 0.94; for `O=C1OCC=C[C@H]2OC34C=CCN(c5ccc(Cl)cc5)C(=O)[C@H]3N(CCCCCCO)C(=O)[C@@H]4[C@@H]12` (stereo not given in full) it is -1.17. The figure for `C=CCOC(=O)[C@H]1[C@@H]2C(=O)O[C@@H](c3ccccc3)[C@@H](c3ccccc3)N2[C@@H](c2ccc(OCCOC(=O)[C@@H]3C[C@@H]4C(=O)N5CCC[C@H]5C(=O)N4[C@@H]3c3ccc(O)cc3)cc2)[C@]12C(=O)Nc1ccccc12` is 0.629; for `CCCC[C@H]1OB(O)C[C@H]2C1=C(C)C[C@H]1C(=O)N(Cc3ccccc3)C(=O)[C@H]12` it is 1.13; for `CCCC[C@@H]1C[C@H]1[C@@H](NC(=O)c1ccc(-c2ccccc2)cc1)c1ccc(-c2ccccc2)cc1` it is 0.259. The figure for `COCC(=C=CC[C@@H](O)c1ccc(CO)o1)CCO` is 1.26. For the compound `Cc1ccc(S[C@]2(C(=O)NCc3ccccc3)CC(=O)N(Cc3ccccc3Cl)[C@@H]2c2ccc(CO)cc2I)cc1`, the composite z-score was -0.761. Regarding `CC=CC(O)C1C=CC2C(=O)N(c3ccccc3)C(=O)C2N1Nc1ccc(C(C)C)cc1` (stereo not given), the composite z-score stood at 0.878. In the case of `COCCOC(=O)N1C(=O)[C@@]2(c3ccccc31)[C@H](C(=O)NC[C@H](O)c1ccccc1)[C@H]1C(=O)O[C@H](c3ccccc3)[C@H](c3ccccc3)N1[C@@H]2c1ccc(OCCO)cc1`, the composite z-score turned out to be 1.08. The figure for `[N-]=[N+]=NCc1ccccc1C[C@@]1(C(=O)NCC(O)CO)N=C(c2ccc(OCCCO)cc2)O[C@@H]1c1ccccc1CN=[N+]=[N-]` (stereo not given in full) is 1.33; for `COc1ccc(C#Cc2ccc3c(c2)[C@]2(C(=O)N3)[C@H](C(=O)NC[C@H](O)c3ccccc3)[C@H]3C(=O)O[C@H](c4ccccc4)[C@H](c4ccccc4)N3[C@@H]2c2ccccc2OCCO)cc1` it is 0.877. With `COC(=O)[C@@]1(Cc2ccccc2)[C@H]2c3cc(C(=O)N(C)C)n(Cc4cc(C)n(C)n4)c3C[C@H]2CN1C(=O)c1ccccc1`, the composite z-score stood at 0.0408. The value for `C#CCN(C(/C=C/c1ccccc1)CO)C(C(=O)O)c1ccccc1` (stereo not given) was 0.0698. For the compound `COc1ccc([Si](C)(C)[C@@H]2[C@@H](CCn3cc([C@H](O)c4ccccc4)nn3)O[C@]3(C(=O)N(Cc4cccc(N5CCOC5=O)c4)c4ccccc43)[C@H]2C)cc1`, the composite z-score was -1.02. The figure for `Cc1ccc(S[C@]2(C(=O)O)CC(=O)N(C3Cc4ccccc4C3)[C@@H]2c2ccc(CO)cc2I)cc1` is -0.345; for `CCOC(=O)C[C@H]1[C@H](OC(=O)c2ccc(-c3ccccc3)cc2)[C@@H](NC(=O)Cc2ccc(OC)cc2)c2cc(OCCCO)ccc2N1C(=O)c1ccc2ccccc2n1` it is 0.181. The compound `COc1ccc([Si](C)(C)[C@@H]2[C@@H](CC(=O)N(CCO)Cc3ccccc3)O[C@]3(C(=O)N(C)c4ccccc43)[C@H]2C)cc1` came in with a composite z-score of 1.05. The figure for `O=c1cccc(C=Cc2ccccc2)o1` is -0.629; for `O=C1OCC=C[C@H]2OC34C=CCN(c5ccc6ccccc6c5)C(=O)[C@H]3N(CCCO)C(=O)[C@@H]4[C@@H]12` (stereo not given in full) it is -0.709; for `COCCOC(=O)N1C(=O)[C@@]2(c3cc(C#CC4=CCCCC4)ccc31)[C@H](C(=O)N1CCc3cc(OC)c(OC)cc3C1)[C@H]1C(=O)O[C@H](c3ccccc3)[C@H](c3ccccc3)N1[C@@H]2c1ccccc1OCCO` it is 0.964. `COCCOC(=O)N1C(=O)[C@@]2(c3cc(C#CCC(C(=O)OC)C(=O)OC)ccc31)[C@H](c1ccccc1OCCO)N1[C@H](c3ccccc3)[C@H](c3ccccc3)OC(=O)[C@H]1[C@@H]2C(N)=O` came in with a composite z-score of 1.22. The value for `CC(C)OC(=O)CC(=O)CC(O)c1ccc(C#N)cc1` (stereo not given) was 0.169; that for `COC(=O)[C@@]1(Cc2ccc(OC)cc2)[C@H]2c3cc(C(=O)N(C)C)n(Cc4c(OC)[nH]cc(C)c4=O)c3C[C@H]2CN1C(=O)c1ccccc1` was 0.0004. `O=C1C[C@@](C(=O)NC2CC2)(c2ccc([N+](=O)[O-])cc2)[C@@H](c2ccc(CO)cc2)N1CC12CC3CC(CC(C3)C1)C2` returned a composite z-score of 0.474.
